PrPC TRFRET: cell surface PrPC inhibition, primary TR-FRET screen. TR-FRET read-out. AID 720596. inhibition, % at 13.8 µM. P04156. 0.43% of 370,000 active; in the data active = inhibition above about 24%; note: 0% = median of the test wells and 100% = reference compound wells
PrP UTR inh: suppresses PrP 5' UTR mRNA reporter expression. cell-based PrP 5' UTR mRNA reporter, plate reader. inhibition, % (no concentration beside the values). 0.35% of 340,000 active. AID 488862; in the data active = inhibition above about 52%; note: 0 = median of the neutral control wells
PfHsp40 yeast: compounds rescuing yeast from Plasmodium falciparum HSP40 toxicity; S. cerevisiae expressing PfHsp40, growth rescue, ATP luminescence; growth rescue, % at 12.5 µM; 0.68% of 340,000 active; AID 504582; in the data active = growth rescue above about 28%, passing the limit was not always enough;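 note: yeast W303a lacking pdr1 and pdr3 grown in galactose medium; growth measured after three days at 30 °C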
DUSP3 inh: inhibitors of human VHR1 phosphatase (DUSP3). P51452. recombinant VHR phosphatase, pNPP absorbance. inhibition, % at 13.3 µM. 0.52% of 290,000 active. AID 1654; in the data active = inhibition above about 50%
Target sequence (P51452 whole entry, looked up): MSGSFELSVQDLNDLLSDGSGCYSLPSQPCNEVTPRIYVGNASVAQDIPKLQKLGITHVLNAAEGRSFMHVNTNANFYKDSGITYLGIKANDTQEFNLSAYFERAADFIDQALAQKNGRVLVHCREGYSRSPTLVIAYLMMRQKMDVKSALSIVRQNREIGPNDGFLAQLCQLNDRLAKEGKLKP
MazF activator: increases E. coli MazEF RNase cleavage of RNA. P0AE70. FAM/BHQ RNA-DNA oligo cleavage fluorescence, 5 h. activation, % at 20 µM. 0.32% of 350,000 active. AID 504720; in the data active = activation above about 50%
Target sequence (P0AE70 whole entry, looked up): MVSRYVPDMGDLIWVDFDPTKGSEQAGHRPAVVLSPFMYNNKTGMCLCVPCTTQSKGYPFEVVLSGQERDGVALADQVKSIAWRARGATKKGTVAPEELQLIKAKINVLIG
BJeLR viability: BJeLR cell viability loss; BJeLR (HRASV12) viability, CellTiter-Glo ATP luminescence, 48 h; AID 1554; inhibition, % (no concentration beside the values); 0.17% of 300,000 active; in the data active = inhibition above about 50%
* = called active by the depositor; ? = inconclusive; . = no result shown; + = active, no number. Only some compounds are listed: those with a hit (about 2.1% of all), similar ones and a draw of the others.

SMILES	PrPC TRFRET	PrP UTR inh	PfHsp40 yeast	DUSP3 inh	MazF activator	BJeLR viability
O=c1[nH]c2ccccc2n1C1=CCNCC1	9.4	-21.2	-0.4	52.0*	6.1	12.9
Cc1sc2nc(CSCC(=O)Nc3ccc(C(=O)N(C)C)cc3)[nH]c(=O)c2c1C	-9.4	-1.0	0.3	.	5.6	.
O=C(Cc1n[nH]c(=O)c2ccccc12)Nc1cccc(S(=O)(=O)N2CCCCCC2)c1	11.6	-9.9	0.4	.	2.7	.
C/C(=N\Nc1nccnc1Cl)c1c(F)c(F)c(F)c(F)c1F	0.4	-16.7	58.6*	-5.4	-1.5	4.2
CC(=O)n1cc(N(C(=O)CCl)c2ccc(C)cc2)c2ccccc21	-4.6	-9.3	3.5	29.8	0.7	84.4*
C[C@H]1CN([C@@H](C)CO)C(=O)CCCn2cc(nn2)CO[C@@H]1CN(C)S(=O)(=O)c1cccc(F)c1	-4.3	.	.	.	-2.2	.
Cc1ccc(C(=O)N2CCN3C(=O)c4ccccc4C23c2ccccc2)cc1 (stereo not drawn)	-0.7	-13.2	-0.6	26.4	4.2	-8.5
Cc1cccc(N(C(=O)CNC(=O)c2ccco2)C(C(=O)NC2CCCCC2)c2cccnc2)c1 (stereo not drawn)	-7.2	-16.8	0.7	24.8	1.2	-7.1
O=C(O)c1ccccc1Nc1cc(Cl)c2nonc2c1[N+](=O)[O-]	-23.2	-15.0	0.1	8.5	2.4	6.8
CCCCCCCn1c(=O)c(C(=O)OC)c(N)c2ccccc21	-4.2	-19.5	245.0*	-22.1	-0.1	-1.2
O=C(NC1CCCC1)C(c1cccnc1)N(Cc1ccccc1)C(=O)c1csnn1 (stereo not drawn)	-1.7	3.4	-0.2	52.9*	-0.2	-2.3
CCCCC(=O)NC(c1ccc(C(C)C)cc1)c1ccc2cccnc2c1O (stereo not drawn)	12.6	37.7	-2.6	12.7	-1.2	53.7*
Cc1cc(C)c(OCC(=O)Nc2cccc(NC(=O)c3ccco3)c2)c(Br)c1	9.7	-19.2	121.7*	29.4	-0.9	12.3
COc1ccc(OC)c(/C=C2\N=C(c3ccccc3)OC2=O)c1	0.3	-18.6	0.4	-11.8	+	2.1
COc1ccccc1NS(=O)(=O)c1ccc2oc(N)nc2c1	4.2	-28.4	-0.3	3.5	2.0	-3.9
CCOc1ccc(-c2cc(C(=O)NCCCn3ccnc3)c3ccccc3n2)cc1	-5.8	-10.3	-1.4	36.9	11.2	2.0
O=C(/C=C\c1ccco1)Nc1cc([N+](=O)[O-])ccc1F	-7.6	5.4	-0.2	8.5	5.6	62.5*
O=[N+]([O-])c1ccc(CP(=O)(c2ccccc2)c2ccccc2)cc1	-20.7	-18.4	0.7	55.5*	2.2	1.9
CCOc1ccc(-c2c(C)n(-c3ccc(OCC)cc3)c3[n+]2CCCCC3)cc1	28.3*	-10.0	0.1	17.2	9.0	69.9*
Cc1ccc(C(=O)CN2/C(=C(\O)c3ccccc3)C(=O)c3ccccc3S2(=O)=O)c(C)c1	.	-21.0	35.3*	15.1	3.2	-1.6
O=C(NCc1ccccn1)C(=O)NCC1OCCN1S(=O)(=O)c1ccc(F)cc1 (stereo not drawn)	0.5	-5.3	33.2*	28.6	3.9	-16.8
Cc1ccc2nc(C(Cl)(Cl)Cl)nc(N/N=C/c3ccncc3)c2c1	-0.9	2.4	-1.1	-4.6	-8.9	-14.0
CC(=O)N=c1sc2ccccc2n1C	1.8	-2.4	-0.3	11.7	-12.9	2.8
CC(Sc1nnc(Cc2ccccc2)o1)C(=O)Nc1ccccc1[N+](=O)[O-] (stereo not drawn)	-12.6	.	0.1	.	0.6	.
Cn1c(SCC(=O)Nc2ccc3nc(SCC(=O)N4CCCC4)sc3c2)nnc1-c1ccc(N)cc1	.	-21.6	0.4	51.6*	3.8	.
SMILES	PrPC TRFRET	PrP UTR inh	PfHsp40 yeast	DUSP3 inh	MazF activator	BJeLR viability
CC(C)[C@H](NC(=O)OC(C)(C)C)C(=O)N1CCC(Oc2cccnc2)CC1	0.2	.	.	.	.	.
CCN(CC(=O)Nc1c(F)cccc1F)C(=O)Cc1ccc2c(c1)CCC2	8.1	-0.5	-0.8	.	1.2	-5.7
COc1ccc(F)cc1CN1CCN(C(=O)CCC(=O)Nc2nnc(CC(C)C)s2)CC1	-1.5	-12.9	-0.9	-3.0	-1.5	61.5*
CCOC(=O)c1c(NC(=O)c2cccc(N3C(=O)CCC3=O)c2)sc2c1CCN(CC)C2	1.2	-18.9	-0.6	25.7	-6.5	16.1
Nc1cc(N)nc(SCC(=O)NCC(=O)Nc2ccc(F)c(F)c2F)n1	-4.4	-39.6	0.0	.	3.6	.
COC(=O)C[C@H](NC(=O)Cn1cnc2c(SC)nc(N)nc21)C(=O)OC	1.5	-13.4	-0.1	.	6.2	.
COc1ccccc1/C=C1\SC(=S)N(CCC(=O)NC2=NCCS2)C1=O	-4.4	-3.7	-0.2	-8.5	171.9*	4.1
CCOC(=O)CNC(=O)CNC(=O)c1ccc(OCC(C)C)cc1	-4.4	1.5	0.8	53.4*	-3.4	6.0
C/C(=N\Nc1nc2ccccc2s1)c1ccc(Br)s1	-3.7	-53.1	144.7*	17.4	1.1	14.2
CCCc1cc(=O)oc2c(C)c(OCC(=O)c3ccc(N4CCCC4)cc3)ccc12	-3.8	-25.5	1.4	57.9*	-3.7	.
C#CCOCCOCCOCCNc1nc(N2CCN(C(=O)CCCCCCCCCCNC(=O)[C@H](CO)n3cc(CCCSC)nn3)CC2)nc(N2CCN(C(=O)CCCCCCCCCCNC(=O)[C@H](CCCN=C(N)N)n3cc(C[C@@H](C)CC)nn3)CC2)n1	.	-12.7	30.0*	.	-300.7	.
O=C(NCc1ccccn1)c1ccc(OC2CCN(Cc3ccc(F)cc3F)CC2)cc1	-2.8	-7.8	0.2	-8.2	-4.1	8.7
C[C@H](CO)N1C[C@H](C)[C@@H](CN(C)C(=O)Nc2ccc(C(F)(F)F)cc2)Oc2ccc(NC(=O)C3CCCCC3)cc2C1=O	-0.4	-12.2	0.2	.	-1.6	.
CCOCCC(=O)Nc1cc(Cl)ccc1OC	7.7	-28.1	-1.5	-41.8	3.5	8.9
COC(=O)[C@H](C(C)C)N(CCCc1cn(Cc2ccc(C)cc2)nn1)S(=O)(=O)c1ccc(F)cc1Br	3.5	.	.	.	.	.
COCc1cc(C)nc(SCc2ccc([N+](=O)[O-])cc2)c1C#N	-0.5	-25.5	-0.3	4.1	11.5	-5.3
O=C(COc1ccc2c3c(c(=O)oc2c1)CCCC3)NCCCn1ccnc1	-2.7	-55.7	0.4	16.5	10.0	-1.6
N/C(Cc1ccc(Cl)cc1Cl)=N\OC(=O)c1ccc(Br)o1	1.4	-3.2	572.1*	11.2	-5.1	-7.2
COc1ccc(OC)c(C(C)NC(C)=O)c1 (stereo not drawn)	-3.4	-0.1	0.7	27.9	1.2	-0.8
O=S(=O)(NC1CCCCCC1)c1ccc(Br)s1	-7.3	5.9	58.6*	31.2	-5.0	-10.5
CC(C(=O)O)N(C(=O)c1ccccc1)c1ccc(F)cc1 (stereo not drawn)	0.0	-5.5	-0.3	52.9*	-3.3	-6.5
Cc1ccc2nc3c(cc(C(=O)NC4CCCC4)c(=N)n3C3CCCCC3)c(=O)n2c1	-20.9	-19.8	?	57.6*	12.2	-0.7
CSc1ccc(OC2(C)CCN(Cc3cc4ccccc4o3)C2)cc1 (stereo not drawn)	0.1	.	.	.	.	.
Nc1nc(N)c2c(ccc3nccc32)[nH]1	5.0	5.4	-0.3	2.6	-5.0	66.0*
NC(COCc1ccccc1)c1csc(Nc2ncccn2)n1 (stereo not drawn)	5.4	.	.	.	.	.

Compound activity deposited in PubChem BioAssay by several laboratories.
